This passage reports Potency results from PubChem BioAssay AID2676 (National Center for Advancing Translational Sciences (NCATS), 2010).

Molecules are shown by their SMILES. Hit rate of the full screen: of about 370,000 compounds, about 1,100 (0.3%) were called active. Where a call stands in place of a potency, no number is given. About 1% were inconclusive and are not listed. The call rests on the fitted dose curve; in most records, active means well fitted activation curve with a large enough effect; inconclusive means small, poorly fitted or top-dose-only effect; inactive means flat fitted curve, though single readings scatter. Many of the other results were omitted from the sample, so actives are more common in it than they were.
Potency means the concentration at half of the fitted maximal effect.

Chain of Relaxin receptor 1 (Homo sapiens) (Q9HBX9 whole entry, looked up): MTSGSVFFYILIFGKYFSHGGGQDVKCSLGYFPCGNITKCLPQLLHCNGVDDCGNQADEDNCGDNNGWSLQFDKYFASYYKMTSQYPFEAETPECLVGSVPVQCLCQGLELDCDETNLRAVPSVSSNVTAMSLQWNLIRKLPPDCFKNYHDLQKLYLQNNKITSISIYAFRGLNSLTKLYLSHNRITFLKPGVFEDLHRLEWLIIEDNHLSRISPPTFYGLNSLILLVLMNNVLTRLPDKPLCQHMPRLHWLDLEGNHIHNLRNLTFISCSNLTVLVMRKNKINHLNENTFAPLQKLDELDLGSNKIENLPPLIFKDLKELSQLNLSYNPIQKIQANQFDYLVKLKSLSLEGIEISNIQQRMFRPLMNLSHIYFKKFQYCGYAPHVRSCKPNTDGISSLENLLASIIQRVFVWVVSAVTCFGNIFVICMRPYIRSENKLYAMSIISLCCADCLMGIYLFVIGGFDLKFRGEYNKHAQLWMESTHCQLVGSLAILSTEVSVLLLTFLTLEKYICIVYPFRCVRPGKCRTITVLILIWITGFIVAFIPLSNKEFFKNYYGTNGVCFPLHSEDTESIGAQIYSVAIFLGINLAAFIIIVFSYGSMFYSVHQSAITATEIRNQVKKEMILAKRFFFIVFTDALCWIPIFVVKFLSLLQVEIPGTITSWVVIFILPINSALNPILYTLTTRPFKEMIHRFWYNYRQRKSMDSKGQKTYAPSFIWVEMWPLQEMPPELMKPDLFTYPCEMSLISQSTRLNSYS

The target in the test is Relaxin receptor 1 (Homo sapiens) (UniProt Q9HBX9). Briefly: qHTS Assay for Agonists of the Relaxin Receptor RXFP1. Further: nearly all actives have a fitted effect of over 60% in size. Particulars: HEK293T-RXFP1 cAMP TR-FRET, 30 min; series mostly up to 57.5 µM. An excerpt:
NIH Chemical Genomics Center [NCGC] NIH Molecular Libraries Probe Production Centers Network [MLPCN] MLPCN Grant: R03 MH085705-01A1 Assay Submitter (PI): Alexander Agoulnik NCGC Assay Overview: The relaxin hormone is involved in the variety of biological functions in normal tissues and diseases. The role of relaxin is well-established in female reproduction and parturition, mammary gland and endometrial development, maintenance of myometrial quiescence during pregnancy. Relaxin signaling through its G protein-coupled receptor (GPCR) RXFP1 results in ECM remodeling through regulation of collagen deposition, cell invasiveness, proliferation and overall tissue homeostasis. […] Recombinant human relaxin (rhRlx) is currently being tested in clinical trials as a protective agent in congestive heart failure, in treating severe preeclampsia, and as an anti-fibrotic agent in systemic sclerosis. Upon relaxin binding RXFP1 activation leads to the activation of adenylate cyclase (AC) via Gs. cAMP will activate PKA, which phosphorylates many signaling proteins. Thus, detection of cAMP increase is an easy and reliable indication of relaxin receptor activation. To screen for agonists of the relaxin receptor, a HEK293T cell line stably transfected with RXFP1 was used. RXFP1 activation was assayed by changes in cAMP levels as detected with a time-resolved fluorescence energy transfer (TR-FRET) cAMP detection kit.
NCGC Assay Protocol Summary: This is a cell-based assay for cAMP second messenger response to screen for agonists of the RXFP1 receptor. The assay was conducted in the presence of a PDE4 inhibitor (Ro 20174). The cells were lysed and the cAMP levels were measured with a TR-FRET cAMP kit. Presence of cAMP in the cell lysate disrupts binding between the cryptate-labeled anti-cAMP and d2-labeled cAMP pair, leading to a decrease in the TR-FRET signal. Data were normalized to the controls for basal activity (buffer only) and 100% activity (29 nM porcine relaxin). The EC50 values were determined from concentration-response data modeled with the standard Hill equation 1536-well assay protocol for the HEK293 RXFP1 cAMP assay: (1) Add 3 ul HEK293 RXFP1 cell culture. 2000 cells/well in DMEM/F12, 10% FBS, 1x Pen/Strep (dispensed offline with MultiDrop Combi). (2) Incubate 16-24 hr at 37C, 5% CO2. (3) Add 1 ul 400uM Ro20174 in DPBS, 0.05% BSA, 0.005% Tween 20. (3) Add 23 nl compounds in DMSO solution. Final concentration was 0.5 - 58 uM. (4) Incubate 30 min at 37C, 5% CO2. (5) Add 1 ul cAMP-d2 in lysis buffer (HTRF cAMP HiRange kit, CisBio). (6) Add 1 ul anti-cAMP antibody-cryptate in lysis buffer (HTRF cAMP HiRange kit, CisBio). (7) Incubate 30 min at room temperature. (6) Detect the assay plate in a ViewLux plate reader (PerkinElmer) with Ex=320 nm, Em1=615 nm and Em2=665 nm. Keywords: relaxin, RXFP1, RXFP2, G-protein coupled receptor, cAMP, agonist, high throughput screening, MLSMR, MLSCN, NIH Roadmap, qHTS and NCGC
As to `O=C(c1cccc(Br)c1)N1CCN(Cc2cc(=O)n3nc(-c4ccccc4)sc3n2)CC1`, the Potency result was “inactive”.
On to `CCCNc1ncnc2c1c(-c1ccccc1)cn2-c1ccc(OCC)cc1`, for which the Potency result was “inactive”.
For `COc1ccc(S(=O)(=O)N2CCOCC2)cc1NC(=O)CSc1cc(C)ccc1C` the value was “inactive”.
As for `CCCNC(=O)c1ccc2c(c1)ncn2-c1ccc(C)cc1C`, the entry is “inactive”; as for `Cc1cccc(CSc2nc3ccncc3n2CC(=O)N(C)C2CCCCC2)c1`, “inactive”.
For `C=Cc1ccc(Cn2c(C(=O)O)c(CNC3CCCC3)c3ccc(C)cc32)cc1` the value was “inactive”; for `CCc1ccc(CN(Cc2ccco2)C(=O)COc2ccc(Cl)c(C)c2)cc1`, “inactive”; for `COc1ccc(S(=O)(=O)NCc2cccn2Cc2cccc(C)c2)cc1Cl`, “inactive”.
On to `Cc1ccc(NC(=O)CSc2nnc3[nH]c(=O)cc(C)n23)cc1Cl`, for which the Potency result is “inactive”.
For `Cc1ccc(-n2cnc3cc(C(=O)NCCC4=CCCCC4)ccc32)cc1Cl`, the Potency entry was “inactive”.
For `CCOc1cccc(CC(=O)N2CCc3c([nH]c4ccccc34)C2c2ccc(OC)cc2)c1OCC` (stereo not given) the value was “inactive”; for `CCOC(=O)c1c(NC(=O)COc2cc(C)ccc2C(C)C)sc(C)c1C`, “inactive”.
For `COc1ccc(N2CCN(C(=O)CSCc3nc(-c4ccccc4Cl)oc3C)CC2)cc1` the value was “inactive”; for `Cc1ccc2oc(=O)c3cnn(CC(=O)NCc4ccccc4Cl)c3c2c1`, “inactive”; for `O=C(COc1ccccc1Cl)Nc1ccc2nc(SCC(=O)N3CCCC3)sc2c1`, “inactive”.
As for `COc1ccc(S(=O)(=O)N2CCOCC2)cc1NC(=O)CSc1ncnc2ccccc12`, the figure is 15.8 µM (active); as for `Cc1ccccc1CNC(=O)Cn1c(C)c2cnn(-c3ccccc3)c(=O)c2c1C`, “inactive”; as for `COC(=O)c1ccccc1NC(=O)c1ccc(COc2ccccc2Cl)o1`, “inactive”.
As to `Cn1c(=O)c2c(ncn2CC(=O)N/N=C/c2cn[nH]c2-c2ccc(F)cc2)n(C)c1=O`, the Potency was 14.1 µM (active).
As for `CN(Cc1ccccc1)C(=O)c1cn(C)c2ccc(S(=O)(=O)N3CCCCC3)cc2c1=O`, the entry is “inactive”; as for `Cc1ccc(NC(=O)NC(C)c2c(-n3cccc3)sc(C)c2C)c(C)c1` (stereo not given), “inactive”; as for `CCOc1ccccc1C(=O)NCC(c1ccc(N(C)C)cc1)N1CCCC1` (stereo not given), “inactive”.
For `CCOc1ccc(CCNC(=O)CN(c2ccc(C)cc2)S(=O)(=O)N(C)C)cc1OCC` the value was “inactive”.
As for `Cc1cccc(Nc2cc(C)nc(-n3nc(C)cc3C)n2)c1`, the entry is “inactive”; as for `Cc1cc(C)c(NC(=O)CN2C(=O)c3cccnc3Oc3ccc(Cl)cc32)c(C)c1`, “inactive”.
Regarding `CCOc1ccccc1CNC(=O)Nc1cn(CC(C)C)c(=O)c2ccccc12`, the Potency result is “inactive”.
For `CCOc1ccc2oc(=O)cc(CN3CCN(C(=O)c4ccc(F)cc4)CC3)c2c1` the value was “inactive”; for `CN(CC(=O)Nc1ccc(F)c(F)c1F)C(=O)Cn1cnc2c1c(=O)n(C)c(=O)n2C`, “inactive”; for `COc1ccc(C)cc1N(C)C(=O)c1c(C)oc2ncnc(N3CCOCC3)c12`, “inactive”.
As for `O=C(Nc1ccc(Br)cc1)c1cc2nc(-c3ccccc3)cc(-c3ccccc3)n2n1`, the entry is “inactive”; as for `O=C(NC1CC(=O)N(c2ccc(F)cc2)C1)c1ccc(S(=O)(=O)N2CCCC2)cc1` (stereo not given), “inactive”.
Regarding `Cc1ccc(CNC(=O)CCc2c(C)nn(-c3ccc(N4CCCC4)nn3)c2C)cc1`, the Potency entry was “inactive”.
For `CC(C)(C)c1ccc(OCC(=O)N2CCC(c3nc4ccccc4s3)CC2)cc1` the value was “inactive”.
As for `Cc1cnc(NC(=O)Cn2cnc3c2c(=O)n(C)c(=O)n3C)s1`, the entry is “inactive”; as for `O=C(CCS(=O)(=O)c1ccc2c(c1)NC(=O)CO2)Nc1cccc(C(F)(F)F)c1`, “inactive”; as for `CCc1cnc2c(c1SCC(=O)N1CCC(C)CC1)c(=O)n(C)c(=O)n2C`, “inactive”.
As for `Cc1cc(C)cc(NC(=O)Cn2nc(N3CCN(c4ccccc4)CC3)ccc2=O)c1`, the entry is “inactive”.
Regarding `CCOc1ccc(C(=O)Nc2ccc3nc4c(c(Nc5ccccc5OC)c3c2)CCCC4)cc1`, the Potency result is “inactive”.
For `COc1cccc(OCCn2c(-c3ccc(Br)cc3)nc3ccccc3c2=O)c1`, the Potency entry is “inactive”.
As to `O=C(NCCCc1ccccc1)c1ccc2c(c1)sc1nc(-c3ccc(F)cc3)cn12`, the Potency entry is “inactive”.
For `O=C(Cn1c(=O)n(-c2ccc(F)cc2)c(=O)c2sccc21)Nc1cccc(C(F)(F)F)c1` the value was “inactive”; for `COc1ccc(/C=C/c2nc(C#N)c(NCc3ccc(F)cc3)o2)cc1OC`, “inactive”; for `CCc1cc2c(cc3c(=O)n(CC(=O)NCc4cccc(Cl)c4)nc(CC)n32)s1`, “inactive”.
As for `Cc1ccc2oc3c(c(=O)c2c1)C(c1ccc(O)cc1)N(Cc1ccc2c(c1)OCO2)C3=O` (stereo not given), the entry is “inactive”; as for `COC(=O)c1ccc(NC(=O)CCc2c(C)nc3c(c(C)nn3-c3ccc(C)cc3)c2C)cc1`, “inactive”; as for `CCOc1ccc(C(=O)/C=C/c2cn(CC(O)CN3CCCCCC3)c3ccccc23)cc1` (stereo not given), “inactive”.
Turning to `Cc1ccc(Cl)cc1N(C)C(=O)C1CCCN(c2ncnc3onc(-c4ccc(F)cc4)c23)C1` (stereo not given), the Potency entry is “inactive”.
On to `Brc1ccc2c(c1)NC(c1cccnc1)=NC(c1ccccc1)=N2`, for which the Potency entry is “inactive”.
`COc1ccc(-c2nc(SCC(=O)N3CCCCC3C)n[nH]2)cc1` (stereo not given): the Potency entry was “inactive”.
For `O=C(CSc1nccn1Cc1ccc(F)cc1)NCc1ccccc1` the value was “inactive”.
